# Compounds with a hit are over-represented: about 0.84% of the library has one in this group of screens.
# SRC1 inh: inhibits human SRC1 coactivator. Q15788. HEK293 GAL4-SRC1 luciferase reporter, luminescence. AID 588354. inhibition, % at 3.6 µM. 360,000 tested, 0.12% active;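 active means inhibition above the campaign mean plus 3 SD, with each screening campaign given its own cutoff, cut at about 60% in these data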;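 further: 0% = DMSO treated cells and 100% = gossypol at 36 µM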
# COUP-TFII inh: inhibitors of human COUP-TFII (NR2F2). P24468. HEK293T NGFI-A luciferase reporter, luminescence. inhibition, % at 8.6 µM. 370,000 tested, 0.7% active;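 active means inhibition above a per-plate cutoff, mean inhibition of test wells between control levels plus 3 SD, cut at about 38% in these data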;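 further: cells cotransfected with COUP-TFII expression vector driving the NGFI-A reporter; 0% = median of COUP-TF2 test wells and 100% = reporter-only cells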
# LRH-1 inv ag: NR5A2 inverse agonism in reporter assay. HEK293T StAR-luciferase reporter, LRH-1 transfected, 24 h. inhibition, % at 3.6 µM. 360,000 tested, 0.13% active. AID 602396;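 active means inhibition above the mean inhibition of all tested compounds plus 3 SD, cut at about 73% in these data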;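 further: 0% = DMSO wells and 100% = reporter-only cells lacking LRH-1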
# SRC3 inh: human NCOA3 inhibition; inhibition, % at 3.6 µM; 360,000 tested, 0.17% active; HEK293 GAL4-SRC3 luciferase reporter, luminescence; Q9Y6Q9; AID 588352;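 active means inhibition above a per-campaign cutoff, the mean of all compounds plus 3 SD, cut at about 60% in these data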;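 further: 0% = DMSO-treated cells and 100% = gossypol-treated cells at 36 µM; higher means less SRC3-driven luciferase light from the GAL4 reporter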
# Target sequence (Q9Y6Q9 whole entry, looked up, the tested form may be a part): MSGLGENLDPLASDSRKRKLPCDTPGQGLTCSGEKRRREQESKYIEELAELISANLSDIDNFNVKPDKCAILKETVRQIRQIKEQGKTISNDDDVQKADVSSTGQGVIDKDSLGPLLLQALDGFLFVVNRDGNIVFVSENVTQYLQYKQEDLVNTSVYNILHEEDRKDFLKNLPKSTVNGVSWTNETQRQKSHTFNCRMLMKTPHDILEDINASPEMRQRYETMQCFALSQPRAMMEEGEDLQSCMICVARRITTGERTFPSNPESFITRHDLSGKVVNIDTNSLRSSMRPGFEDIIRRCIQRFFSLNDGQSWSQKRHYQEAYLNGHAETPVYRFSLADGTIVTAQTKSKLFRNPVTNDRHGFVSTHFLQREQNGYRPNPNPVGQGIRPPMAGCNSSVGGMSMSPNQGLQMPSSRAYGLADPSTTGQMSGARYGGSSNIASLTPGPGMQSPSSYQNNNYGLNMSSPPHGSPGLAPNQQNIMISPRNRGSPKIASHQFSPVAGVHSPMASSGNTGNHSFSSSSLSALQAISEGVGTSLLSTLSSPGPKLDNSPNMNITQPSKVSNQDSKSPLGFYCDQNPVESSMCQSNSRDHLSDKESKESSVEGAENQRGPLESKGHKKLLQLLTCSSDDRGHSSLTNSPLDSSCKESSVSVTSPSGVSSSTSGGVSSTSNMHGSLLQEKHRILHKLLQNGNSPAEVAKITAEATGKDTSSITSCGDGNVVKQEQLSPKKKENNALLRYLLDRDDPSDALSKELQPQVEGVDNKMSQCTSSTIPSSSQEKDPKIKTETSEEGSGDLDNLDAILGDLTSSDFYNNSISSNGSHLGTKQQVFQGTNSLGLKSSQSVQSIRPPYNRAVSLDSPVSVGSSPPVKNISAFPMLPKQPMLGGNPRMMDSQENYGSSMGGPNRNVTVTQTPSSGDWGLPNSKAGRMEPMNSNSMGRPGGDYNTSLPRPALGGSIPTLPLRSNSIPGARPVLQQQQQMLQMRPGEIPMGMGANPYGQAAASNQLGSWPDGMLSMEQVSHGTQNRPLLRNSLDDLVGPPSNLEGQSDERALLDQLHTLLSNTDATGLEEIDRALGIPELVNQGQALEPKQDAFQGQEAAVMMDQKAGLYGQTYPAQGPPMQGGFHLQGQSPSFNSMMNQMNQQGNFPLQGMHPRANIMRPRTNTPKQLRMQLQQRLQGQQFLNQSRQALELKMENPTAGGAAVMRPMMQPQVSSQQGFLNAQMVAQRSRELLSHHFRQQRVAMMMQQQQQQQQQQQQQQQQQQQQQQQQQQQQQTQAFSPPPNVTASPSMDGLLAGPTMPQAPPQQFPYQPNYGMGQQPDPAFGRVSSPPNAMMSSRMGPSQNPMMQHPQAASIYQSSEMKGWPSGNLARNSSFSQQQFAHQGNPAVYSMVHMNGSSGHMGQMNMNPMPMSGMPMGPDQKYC
# NCOA2 inhibitor: human SRC2 (NCOA2) inhibition; HEK293 GAL4-SRC2 luciferase reporter, luminescence; inhibition, % at 9 µM; 370,000 tested, 0.17% active;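 active means inhibition above the mean inhibition of all tested compounds plus 3 SD, set per campaign, cut at about 52% in these data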;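 further: 0% = DMSO treated cells and 100% = cells given Gossypol at 36 µM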
# Gal4-VP16 ctr: inhibits VP16 reporter, flagging COUP-TFII antagonist hits | inhibition, % at 8.5 µM | shares compounds with COUP-TFII inh | 2,500 tested, 25% active | HEK293 Gal4-VP16 luciferase reporter, luminescence | AID 687007; in the data active means inhibition above about 13%
# NR2F2 inh conf: COUP-TFII (NR2F2) inhibition, confirmation assay; shares compounds with COUP-TFII inh; HEK293 NGFI-A luciferase reporter, luminescence; inhibition, % at 8.5 µM; 2,500 tested, 45% active; AID 687008;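 active means mean inhibition over three repeats above a set limit taken from the earlier primary screen, cut at about 38% in these data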;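 further: 100% = cells given the luciferase reporter alone without the COUP-TF2 vector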
# Starred values were filed as active, the others as inactive; i = inactive; . = no result given; ! = a repeat was not active.
SMILES,SRC1 inh,COUP-TFII inh,LRH-1 inv ag,SRC3 inh,NCOA2 inhibitor,Gal4-VP16 ctr,NR2F2 inh conf
C=CCN1C(=O)c2n[nH]c(C(C)C)c2C1c1ccc(C)cc1 (centres undefined),.,10,.,.,26,.,.
O=C(CSc1ncnc2ccccc12)Nc1ccc2c(c1)OCCO2,-14,-16,-7,-3,12,.,.
Cc1ccc(S(=O)(=O)N2C(N)=C(C(=O)NCc3ccc(Br)cc3)C(c3ccc(Cl)cc3)C2C(=O)c2ccccc2)cc1 (centres undefined),.,3,.,.,.,.,.
CCCN1CCCCC(NC(=O)c2ccccc2OC)C1=O (centres undefined),.,-10,.,.,9,.,.
CCCCCCCCCCCCCCCC[n+]1ccccc1,9,51*!,48,36,9,1,26
COc1ccc(/C=C2\SC(=S)N(CCCC(=O)NNC(=O)c3ccccc3O)C2=O)cc1,18,25,9,30,45,.,.
O=C(Nc1nc2c(s1)CCCC2)c1ccc(S(=O)(=O)N2CCCc3ccccc32)cc1,3,50*,14,22,15,-8,31
O=C(O)c1ccc(N/N=C/c2ccncc2)cc1,-4,-17,-50,-29,-9,.,.
COc1ccc(-n2cc(-c3ccc(C)cc3)[n+]3c2SCC3)cc1,47,66*,65,47,19,10,64*
CCOC(=O)[C@@]12CCCC=C1N(CCc1ccc(Cl)cc1)C(=O)[C@H]2CC(=O)N1CCN(C(=O)c2ccco2)CC1,.,39*,.,.,8,-8,18
COc1ccc(NC(=O)CSc2ncccc2C(=O)OC(C)C)cc1OC,2,58*,10,-3,23,-3,28
Cc1ccc(C)c(N2CCN(C(=O)CCC(=O)Nc3nnc(C(F)(F)F)s3)CC2)c1,-2,3,-11,-4,6,.,.
CCCCc1c(-c2ccccc2OC)ncn1C(C)c1ccccc1 (centres undefined),.,-8,.,.,-14,.,.
C=C1CCC2C(C)(C)CCC[C@]2(C)[C@H]1CC1=C(O)C(=O)C(CO)=CC1=O (some centres undefined),.,55*,.,.,62*,46*,62*
COc1ccc(C(=O)Nc2ccc3nc(N4CCOCC4)sc3c2)cc1OC,-26,10,9,5,-5,.,.
Nc1nonc1-n1nnc(C(=O)N/N=C/c2ccccc2F)c1CN1CCc2ccccc21,-16,11,-2,0,7,.,.
Nc1[nH]c(C(=O)c2ccccc2)c(-c2cccc(C(F)(F)F)c2)c1C(=O)NCCc1c[nH]c2ccccc12,.,16,.,.,-1,.,.
FC(F)(F)c1cc(-c2ccccc2)nc2nc(N3CCOCC3)sc12,-6,-8,-11,8,-27,.,.
c1ccc(OC2CCN(c3ncnc4sccc34)CC2)cc1,.,64*,.,.,.,-8,49*
COC(=O)C1=C(C)N(C)C(=NCC2CC2)NC1c1cccc(Cl)c1 (centres undefined),.,-8,.,.,-19,.,.
Nc1ccc2nc(SCC(=O)N3CCN(c4ccccc4)CC3)sc2c1,11,55*,32,25,3,-10,29
COc1ccc(C[C@H](N)C(=O)N[C@H]2[C@@H](O)[C@H](n3cnc4c(N(C)C)ncnc43)O[C@@H]2CO)cc1,94*,99*,102*,95*,86*,48*,97*
CC(=O)N1CCCN(C(=O)Cn2cnc3ccccc3c2=O)CC1,.,-6,.,.,-18,.,.
CCCN1C(=O)c2[nH]nc(-c3ccccc3)c2C1c1ccc(C)cc1 (centres undefined),.,-8,.,.,-22,.,.
NC(=O)c1c(-c2ccc(Cl)cc2Cl)csc1NC(=O)Cc1ccccc1,8,73*,15,13,10,-23,54*
SMILES,SRC1 inh,COUP-TFII inh,LRH-1 inv ag,SRC3 inh,NCOA2 inhibitor,Gal4-VP16 ctr,NR2F2 inh conf
O=C1NC(c2cccc(C(F)(F)F)c2)c2c(-c3ccccc3)n[nH]c21 (centres undefined),.,10,.,.,-22,.,.
CN1C(=O)c2cc(NS(C)(=O)=O)ccc2OC[C@H]2O[C@@H](CC(=O)NCc3ccc(-c4ccccc4)cc3)CC[C@@H]21,.,-1,.,.,-3,.,.
CCc1ccc(-c2nc(CSCC(=O)N3CCN(c4ccccn4)CC3)c(C)o2)cc1,9,52*,36,37,14,9,23
Cn1c(SCC(=O)Nc2ccccc2-c2ccccc2)nnc1-c1cnccn1,.,5,.,.,1,.,.
COc1ccc(CNC(=O)c2sc(=O)n(Cc3ccc(-c4ccccc4)cc3)c2C)cc1OC,10,44*,43,15,19,2,41*
CCC(NC(=O)CCc1c(C)c2cc3c4c(oc3cc2oc1=O)CCCC4)C(=O)O (centres undefined),13,40*,4,11,65*,46*,42*
CCCOc1ccc(C2C(C(=O)c3ccco3)=C(O)C(=O)N2CCCn2ccnc2)cc1OC (centres undefined),-3,-10,-22,-17,-18,.,.
COc1ccc2sc(N(CCCN(C)C)C(=O)c3nc4ccccc4s3)nc2c1,-29,-9,-10,-36,-19,.,.
CCc1ccc(/C=C2\SC(=S)N(CCCC(=O)NCCCN3CCOCC3)C2=O)cc1,49,84*,36,45,89*,68*,59*
CCOC(=O)C1(Cc2ccccc2)CCN(Cc2ccnc3ccccc23)CC1,.,47*,.,.,35,4,39*
O=C(Nc1cccc(S(=O)(=O)N2CCCCC2)c1)c1ccc(Cl)nc1,12,29,13,9,5,.,.
CC(=NNc1ccc2ccccc2n1)c1ccccn1,.,59*,.,.,38,34*,74*
COc1cccc(-c2nnc(SCc3cc(C)ccc3C)n2Cc2ccco2)c1,.,41*,.,.,18,9,11
Cc1csc2ncnc(NC3CCN(Cc4ccccc4)CC3)c12,-2,59*,38,20,23,7,59*
CCCCS(=O)(=O)N1C2=NC(C(=O)OCC)=C(C(=O)OCC)C3N(Cc4ccc(Br)cc4)c4ccccc4[C@]23C[C@H]1C(=O)OC (some centres undefined),.,5,.,.,16,.,.
C#CCN1C[C@@]2(O)CC[C@@H](O)[C@@H](OC)[C@@H]2[C@@]1(C)[C@H](O)CC=C(C)C,.,0,.,.,-9,.,.
O=C(Nc1cccc(O)c1)c1cc(-c2ccccc2Cl)on1,-19,60*,-10,-9,31,-12,10
O=C1/C(=C\c2ccc(Cl)c(Cl)c2)CN(C(=O)CCN2CCOCC2)C/C1=C/c1ccc(Cl)c(Cl)c1,i,85*,61,-241,30,92*,106*
Cc1ccc(-n2ncc3c(NCc4cccnc4)ncnc32)c(C)c1,20,41*,17,21,19,-12,24
O=C(O)CNS(=O)(=O)c1c(Cl)cccc1Cl,-3,3,-4,17,10,.,.
